Laboratory results reported in PubChem BioAssay (EPA / NIEHS).
Active and inactive are the calls of the source. How the source made its calls: active means hit-call score of the fitted dose curve at least 0.9, where 1 is the maximum; inactive means score below 0.9.

What was measured:
Details in all cases: mRNA level, 48 h; actives raise or lower the signal
[1] = read-out: ABC Transporter (ABCB1), ABCB1 (gene 5243); assay: LTEA_HepaRG_ABCB1: Life Technologies and Expression Analysis (LTEA) Assay for ABC Transporter (ABCB1) using HepaRG (AID 2283460)
Procedure, shortened: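 HepaRG cells exposed in duplicate for 48 h in serum-free induction medium to eight half-log concentrations up to 100 uM in 0.5% DMSO. ABCB1 mRNA quantified by qRT-PCR, normalised to ACTB, GAPDH and POLR2A; fitted bidirectionally versus DMSO.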

[2] = read-out: growth arrest and DNA damage 45 (GADD45B), GADD45B (gene 4616); assay: LTEA_HepaRG_GADD45B: Life Technologies and Expression Analysis (LTEA) Assay for growth arrest and DNA damage 45 (GADD45B) using HepaRG (AID 2283461)
Procedure, shortened: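 qRT-PCR read-out (Fluidigm TaqMan, housekeeping-normalized) of mRNA change in human HepaRG cells after 48 h chemical exposure; 8-point curve, top 100 uM, half-log steps, 0.5% DMSO vehicle; gain or loss fitted relative to DMSO baseline.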

[3] = read-out: ABC Transporter (ABCC3), ABCC3 (gene 8714); assay: LTEA_HepaRG_ABCC3: Life Technologies and Expression Analysis (LTEA) Assay for ABC Transporter (ABCC3) using HepaRG (AID 2283462)
Procedure, shortened: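 qRT-PCR read-out of ABCC3 transcript, normalized to three housekeeping genes (ACTB, GAPDH, POLR2A), after 48 h chemical exposure of human HepaRG cells. Eight half-log concentrations, highest 100 uM, in 0.5% DMSO; gain or loss fitted relative to DMSO baseline.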

[4] = read-out: ABC Transporter (ABCB11), ABCB11 (gene 8647); assay: LTEA_HepaRG_ABCB11: Life Technologies and Expression Analysis (LTEA) Assay for ABC Transporter (ABCB11) using HepaRG (AID 2283463)
Procedure, shortened: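 Differentiated human HepaRG cells in serum-free induction medium, dosed in duplicate for 48 h. Eight-point half-log series from 100 uM in 0.5% DMSO; ABCB11 mRNA by qRT-PCR, normalized to ACTB, GAPDH, POLR2A, fitted bidirectionally versus DMSO.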

[5] = read-out: ABC Transporter (ABCC2), ABCC2 (gene 1244); assay: LTEA_HepaRG_ABCC2: Life Technologies and Expression Analysis (LTEA) Assay for ABC Transporter (ABCC2) using HepaRG (AID 2283464)
Procedure, shortened: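 qRT-PCR (TaqMan, Fluidigm array) read-out of ABCC2 mRNA, normalized to three housekeeping genes. Differentiated HepaRG cells were treated 48 h in serum-free induction medium with 8-point half-log series from 100 uM in 0.5% DMSO; curves fitted bidirectionally relative to DMSO.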

[6] = read-out: Broad substrate specificity ATP-binding cassette transporter ABCG2 (Homo sapiens) (UniProt Q9UNQ0); assay: LTEA_HepaRG_ABCG2: Life Technologies and Expression Analysis (LTEA) Assay for ABC Transporter (ABCG2) using HepaRG (AID 2283465)
Procedure, shortened: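 Differentiated HepaRG cells were exposed for 48 h in serum-free induction medium to 8 half-log concentrations, top 100 uM, in 0.5% DMSO. ABCG2 mRNA was measured by qRT-PCR, normalized to ACTB, GAPDH and POLR2A, with bidirectional fitting versus DMSO.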

[7] = read-out: ATP-citrate lyase (ACLY), ACLY (gene 47); assay: LTEA_HepaRG_ACLY: Life Technologies and Expression Analysis (LTEA) Assay for ATP-citrate lyase (ACLY) using HepaRG (AID 2283466)
Procedure, shortened: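 Differentiated HepaRG cells exposed 48 h in serum-free induction medium to eight half-log concentrations up to 100 uM in 0.5% DMSO, duplicates. Transcript measured by Fluidigm TaqMan qRT-PCR, normalized to ACTB, GAPDH, POLR2A; bidirectional fit versus DMSO.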

[8] = read-out: Peroxisomal acyl-coenzyme A oxidase 1 (ACOX1) gene, ACOX1 (gene 51); assay: LTEA_HepaRG_ACOX1: Life Technologies and Expression Analysis (LTEA) Assay for Peroxisomal acyl-coenzyme A oxidase 1 (ACOX1) gene using HepaRG (AID 2283467)
Procedure, shortened: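 HepaRG cells, plated 48 h then switched to serum-free induction medium, were exposed in duplicate for 48 h to 8-point half-log concentrations up to 100 uM in 0.5% DMSO. ACOX1 mRNA was measured by qRT-PCR, normalized to ACTB/GAPDH/POLR2A, and fitted bidirectionally versus DMSO.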

[9] = read-out: Bcl-2 (BAD) gene, BAD (gene 572); assay: LTEA_HepaRG_BAD: Life Technologies and Expression Analysis (LTEA) Assay for Bcl-2 (BAD) gene using HepaRG (AID 2283469)
Procedure, shortened: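 Differentiated HepaRG cells were exposed in duplicate in 0.5% DMSO for 48 h to eight-point half-log concentrations up to 100 uM. BAD mRNA was measured by Fluidigm TaqMan qRT-PCR, normalized to ACTB, GAPDH and POLR2A, and fitted bidirectionally against DMSO.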

[10] = read-out: Bcl-2 (BAX) gene, BAX (gene 581); assay: LTEA_HepaRG_BAX: Life Technologies and Expression Analysis (LTEA) Assay for Bcl-2 (BAX) gene using HepaRG (AID 2283470)
Procedure, shortened: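 HepaRG (human liver), 48 h exposure, duplicate wells. 8-pt curve, half-log from 100 uM, 0.5% DMSO. BAX transcript by TaqMan qRT-PCR; ACTB/GAPDH/POLR2A normalization; gain or loss vs DMSO baseline.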

[11] = read-out: Alpha-fetoprotein (AFP) gene, AFP (gene 174); assay: LTEA_HepaRG_AFP: Life Technologies and Expression Analysis (LTEA) Assay for Alpha-fetoprotein (AFP) gene using HepaRG (AID 2283472)
Procedure, shortened: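 HepaRG, single lot; 48 h post-plating -> serum-free induction medium; cpd 8-pt, 100 uM top, half-log, 0.5% DMSO, duplicate, 48 h. RNA -> qRT-PCR AFP, norm ACTB/GAPDH/POLR2A. Bidirectional fit vs DMSO.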

[12] = read-out: BCL2L11 (gene 10018); assay: LTEA_HepaRG_BCL2L11: Life Technologies and Expression Analysis (LTEA) Assay for Bcl-2 (BCL2L11) gene using HepaRG (AID 2283473)
Procedure, shortened: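 HepaRG, 48 h exposure, 8-pt half-log series from 100 uM in 0.5% DMSO, duplicates; qRT-PCR (Fluidigm TaqMan) for BCL2L11, housekeeping-normalized; bidirectional curve fit relative to DMSO baseline.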

[13] = read-out: Apolipoprotein A-V (APOA5) gene, APOA5 (gene 116519); assay: LTEA_HepaRG_APOA5: Life Technologies and Expression Analysis (LTEA) Assay for Apolipoprotein A-V (APOA5) gene using HepaRG (AID 2283474)
Procedure, shortened: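 HepaRG, 48 h chemical exposure in serum-free induction medium, 8-pt half-log series (top 100 uM), 0.5% DMSO vehicle, duplicates. Readout: APOA5 mRNA by qRT-PCR, housekeeping-normalized; bidirectional fit vs DMSO baseline.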

[14] = read-out: Apoptosis regulator Bcl-2 (Homo sapiens) (UniProt P10415); assay: LTEA_HepaRG_BCL2: Life Technologies and Expression Analysis (LTEA) Assay for Bcl-2 gene using HepaRG (AID 2283475)
Procedure, shortened: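 HepaRG, plated 48 h then switched to serum-free induction medium; dosed 48 h, 8 conc. (max 100 uM, half-log steps), duplicate, 0.5% DMSO. Lysis in RLT, RNA isolated, TaqMan qRT-PCR for BCL2; ACTB/GAPDH/POLR2A normalisation; bidirectional fit vs DMSO.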

[15] = read-out: Bcl-2 (BID) gene, BID (gene 637); assay: LTEA_HepaRG_BID: Life Technologies and Expression Analysis (LTEA) Assay for Bcl-2 (BID) gene using HepaRG (AID 2283476)
Procedure, shortened: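 Transcript levels of BID, measured by qRT-PCR and normalized to three housekeeping genes, were fitted bidirectionally against DMSO controls. Cells were HepaRG, dosed 48 h at up to 100 uM.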

[16] = read-out: Caspase-3 (Homo sapiens) (UniProt P42574); assay: LTEA_HepaRG_CASP3: Life Technologies and Expression Analysis (LTEA) Assay for cysteine-aspartic acid protease (CASP3) using HepaRG (AID 2283477)
Procedure, shortened: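 HepaRG, 48 h exposure, 8 conc. (top 100 uM, half-log steps, duplicate), 0.5% DMSO vehicle; qRT-PCR of CASP3 transcript, housekeeping-normalised (ACTB/GAPDH/POLR2A); bidirectional curve fit vs DMSO baseline.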

[17] = read-out: Cytochrome P450 (CYP24A1), CYP24A1 (gene 1591); assay: LTEA_HepaRG_CYP24A1: Life Technologies and Expression Analysis (LTEA) Assay for Cytochrome P450 (CYP24A1) using HepaRG (AID 2283478)
Procedure, shortened: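 qRT-PCR read-out: CYP24A1 transcript levels normalized to three housekeeping genes, bidirectional curve fits against 0.5% DMSO baseline. Human HepaRG cells treated 48 h with chemicals at eight concentrations from 100 uM in half-log steps.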

[18] = read-out: Cytochrome P450 (CYP1A2), CYP1A2 (gene 1544); assay: LTEA_HepaRG_CYP1A2: Life Technologies and Expression Analysis (LTEA) Assay for Cytochrome P450 (CYP1A2) using HepaRG (AID 2283479)
Procedure, shortened: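 HepaRG, 48 h exposure, top 100 uM, half-log 8-pt, 0.5% DMSO vehicle, duplicates. Readout: TaqMan qRT-PCR of CYP1A2 mRNA, housekeeping-normalized (ACTB/GAPDH/POLR2A). Gain/loss fit relative to DMSO baseline.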

[19] = read-out: Alkaline Phosphatase, Placental (ALPP) gene, ALPP (gene 250); assay: LTEA_HepaRG_ALPP: Life Technologies and Expression Analysis (LTEA) Assay for Alkaline Phosphatase, Placental (ALPP) gene using HepaRG (AID 2283468)
Procedure, shortened: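 qRT-PCR readout of ALPP mRNA (Fluidigm TaqMan), normalized to ACTB/GAPDH/POLR2A, after 48 h chemical exposure of HepaRG cells; 8-point half-log series, top 100 uM, 0.5% DMSO vehicle. Bidirectional curve fit versus DMSO baseline.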

[20] = read-out: adenosine kinase (ADK) gene, ADK (gene 132); assay: LTEA_HepaRG_ADK: Life Technologies and Expression Analysis (LTEA) Assay for adenosine kinase (ADK) gene using HepaRG (AID 2283471)
Procedure, shortened: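 Read-out is ADK transcript level measured by qRT-PCR and normalised to three housekeeping genes. Cells are human HepaRG, dosed for 48 h at up to 100 uM in 0.5% DMSO. Gain or loss of signal is fitted against DMSO controls.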

Measured: AC50

Sequence of Caspase-3 (Homo sapiens) (P42574 whole entry, looked up): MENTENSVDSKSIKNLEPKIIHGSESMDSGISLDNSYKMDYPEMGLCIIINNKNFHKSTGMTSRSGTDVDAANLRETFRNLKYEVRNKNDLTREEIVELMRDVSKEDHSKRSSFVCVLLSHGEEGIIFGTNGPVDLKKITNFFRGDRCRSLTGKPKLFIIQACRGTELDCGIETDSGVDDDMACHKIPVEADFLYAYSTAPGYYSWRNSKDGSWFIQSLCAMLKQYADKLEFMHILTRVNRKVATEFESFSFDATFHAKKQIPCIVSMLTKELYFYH
Sequence of Broad substrate specificity ATP-binding cassette transporter ABCG2 (Homo sapiens) (Q9UNQ0 whole entry, looked up): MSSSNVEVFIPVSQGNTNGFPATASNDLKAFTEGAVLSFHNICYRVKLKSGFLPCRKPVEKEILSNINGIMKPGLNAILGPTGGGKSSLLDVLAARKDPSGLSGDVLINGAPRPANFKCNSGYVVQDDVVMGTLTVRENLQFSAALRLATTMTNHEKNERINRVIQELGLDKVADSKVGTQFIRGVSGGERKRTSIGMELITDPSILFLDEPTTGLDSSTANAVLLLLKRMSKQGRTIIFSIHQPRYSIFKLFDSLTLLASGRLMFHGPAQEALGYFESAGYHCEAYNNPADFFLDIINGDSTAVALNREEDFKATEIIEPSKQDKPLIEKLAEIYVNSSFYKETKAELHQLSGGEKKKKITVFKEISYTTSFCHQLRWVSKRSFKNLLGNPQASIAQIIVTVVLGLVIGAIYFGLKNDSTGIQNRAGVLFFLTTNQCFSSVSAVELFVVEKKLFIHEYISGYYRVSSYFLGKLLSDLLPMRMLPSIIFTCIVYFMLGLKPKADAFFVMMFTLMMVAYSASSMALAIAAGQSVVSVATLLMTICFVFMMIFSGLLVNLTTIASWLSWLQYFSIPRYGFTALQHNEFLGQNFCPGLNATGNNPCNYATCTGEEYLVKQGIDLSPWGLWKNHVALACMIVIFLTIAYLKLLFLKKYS
Sequence of Apoptosis regulator Bcl-2 (Homo sapiens) (P10415 whole entry, looked up): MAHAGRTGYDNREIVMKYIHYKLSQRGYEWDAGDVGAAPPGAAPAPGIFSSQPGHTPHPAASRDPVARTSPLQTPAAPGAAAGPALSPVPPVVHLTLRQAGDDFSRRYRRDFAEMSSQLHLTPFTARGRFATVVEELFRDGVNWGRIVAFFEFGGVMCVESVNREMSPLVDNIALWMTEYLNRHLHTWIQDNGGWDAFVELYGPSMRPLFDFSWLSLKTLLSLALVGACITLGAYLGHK

ClCCOCCCl
not listed: [19] | [20]
inactive: all other assays above

CCCCCOC(=O)c1ccccc1C(=O)OCCCCC
not listed: [11] | [19] | [20]
inactive: all other assays above

CO[C@@H]1[C@H](OC(=O)NC(=O)CCl)CC[C@]2(CO2)[C@H]1[C@@]1(C)O[C@@H]1CC=C(C)C
active: [4] 0.286 µM
not listed: [5] | [11] | [18]
inactive: all other assays above

CCC12COCN1COC2
not listed: [5] | [18]
inactive: all other assays above

Oc1ccc2ccc3cccc4ccc1c2c34
active: [6] 11.9 µM | [18] 11.5 µM
not listed: [11] | [19]
inactive: all other assays above

O=C(O)C1C2CCC(O2)C1C(=O)O (stereo unspecified)
active: [4] 77.9 µM | [6] 14.2 µM | [19] 20.1 µM | [11] 75.3 µM | [13] 67.8 µM | [18] 50 µM
not listed: [5]
inactive: all other assays above

Oc1ccccc1Cl
not listed: [11] | [18] | [19]
inactive: all other assays above

[As]#[In]
not listed: [5] | [18] | [20]
inactive: all other assays above

Cc1ccc([N+](=O)[O-])cc1
active: [1] 2.47 µM
not listed: [5] | [11] | [18] | [20]
inactive: all other assays above

CN(C)c1ccc(C(=O)c2ccc(N(C)C)cc2)cc1
active: [19] 3.13 µM | [14] 8.06 µM
not listed: [5] | [11] | [18] | [20]
inactive: all other assays above

CS(=O)(=O)NC(=O)c1cc(Oc2ccc(C(F)(F)F)cc2Cl)ccc1[N+](=O)[O-]
active: [1] 0.644 µM | [4] 50 µM
not listed: [5] | [11] | [18]
inactive: all other assays above

[Cl-].[Cl-].[Hg+2]
active: [2] 50 µM | [18] 50 µM
not listed: [5] | [19]
inactive: all other assays above

c1ccc2c(c1)-c1cccc3cccc-2c13
active: [18] 50 µM
not listed: [5] | [11] | [19]
inactive: all other assays above

O=C(Oc1ccc(Br)cc1)N1CCN2CCC1CC2
active: [7] 73.5 µM | [18] 66.7 µM
not listed: [4] | [5] | [11] | [20]
inactive: all other assays above

O=C1CCCO1
active: [1] 9.92 µM | [16] 50 µM
not listed: [5] | [11] | [18] | [20]
inactive: all other assays above

Cc1cc(N=Nc2ccccc2C)ccc1N
inactive: [6] | [9] | [16] | [17]
active: [1] 5.45 µM | [2] 7.67 µM | [3] 13 µM | [4] 4.58 µM | [7] 0.387 µM | [8] 2.57 µM | [10] 1.99 µM | [12] 3.13 µM | [13] 2.97 µM | [14] 78 µM
